For 28 sequences, binding signal results are on record in publication PMC10812921, “Transcriptional Coactivator BOB1 (OBF1, OCA-B) Modulates the Specificity of DNA Recognition by the POU-Domain Factors OCT1 and OCT2 in a Monomeric Configuration”.

One experiment concerns the target POU1 (OCT1 POU domain) (human, UniProt P14859 260-458). As to the kind of experiment: EMSA-SELEX-seq; no BOB1; 20 mM Tris-HCl pH 7.6, 140 mM NaCl, 10% glycerol, 0.5 mM EDTA, 0.05% Triton X-100, 0.1 mg/mL BSA, 0.1 mg/mL poly(dI-dC), 5 mM DTT, room temperature, 20 min; high values mean tight binding. Conditions: protein: recombinant; dsDNA, one strand shown. Summed up: (§1)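 With or without 28 ng coactivator protein, 30 ng of tagged POU-domain protein was combined with 300 ng of a PCR-amplified double-stranded random 35-nt library in 20 μL Tris–HCl pH 7.6 binding buffer for 20 min at RT. The protein came from E. coli BL21 and had been purified under denaturing conditions and renatured. Four rounds of cutting complex bands from native 6% PAGE, elution and PCR amplification preceded Illumina sequencing. The binding preference figure is the percentage of sequenced 8-mers matching a motif pattern.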

The next experiment concerns the target T1, POU2 (OCT2 POU domain) (human, UniProt P09086 175-386).
T1 sequence: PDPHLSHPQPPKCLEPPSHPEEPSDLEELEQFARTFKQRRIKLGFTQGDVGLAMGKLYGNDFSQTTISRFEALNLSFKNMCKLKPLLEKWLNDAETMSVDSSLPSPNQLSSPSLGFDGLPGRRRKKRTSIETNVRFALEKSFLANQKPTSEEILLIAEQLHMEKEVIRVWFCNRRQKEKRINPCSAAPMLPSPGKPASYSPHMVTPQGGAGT
Described as above. Conditions: protein: recombinant; dsDNA, one strand shown. Summed up: as §1

Experiment [1] has as its target POU1 (OCT1 POU domain);BOB1 (OBF1, OCA-B) (human;human, UniProt P14859;Q16633 260-458;1-256, |). As to the kind of experiment: EMSA-SELEX-seq; with BOB1 (ternary complex band); 20 mM Tris-HCl pH 7.6, 140 mM NaCl, 10% glycerol, 0.5 mM EDTA, 0.05% Triton X-100, 0.1 mg/mL BSA, 0.1 mg/mL poly(dI-dC), 5 mM DTT, room temperature, 20 min; high values mean tight binding. Conditions: protein: recombinant;recombinant; copies: 1;1; dsDNA, one strand shown. An outline of the steps: as §1
(In EMSA bound probe runs differently from free probe, usually more slowly.)

In experiment [2] the target is T2, POU2 (OCT2 POU domain);BOB1 (OBF1, OCA-B) (human;human, UniProt P09086;Q16633 175-386;1-256, |).
T2 sequence 1: T1 sequence
T2 sequence 2: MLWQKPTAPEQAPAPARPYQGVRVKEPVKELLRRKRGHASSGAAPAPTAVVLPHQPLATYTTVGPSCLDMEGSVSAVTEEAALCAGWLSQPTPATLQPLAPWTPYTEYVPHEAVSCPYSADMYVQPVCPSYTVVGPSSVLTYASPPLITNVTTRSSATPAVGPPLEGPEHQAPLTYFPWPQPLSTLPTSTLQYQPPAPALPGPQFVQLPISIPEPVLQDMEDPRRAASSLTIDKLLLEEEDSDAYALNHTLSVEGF
Described as above. Conditions: protein: recombinant;recombinant; copies: 1;1; dsDNA, one strand shown. Summed up: as §1

Sequence of POU1 (OCT1 POU domain) (P14859 260-458): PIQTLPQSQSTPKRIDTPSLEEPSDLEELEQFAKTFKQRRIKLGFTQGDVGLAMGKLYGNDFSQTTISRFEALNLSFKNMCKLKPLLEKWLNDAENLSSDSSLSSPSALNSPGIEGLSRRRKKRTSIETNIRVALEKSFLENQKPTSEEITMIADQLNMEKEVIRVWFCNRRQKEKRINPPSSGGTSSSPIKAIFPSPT

Consider ATCCAAAA, for which the binding signal in the experiment with POU1 (OCT1 POU domain) is 0.0591 % of ANNNNAAN 8-mers; with POU2 (OCT2 POU domain), 0.0414 % of ANNNNAAN 8-mers; in experiment [1], 0.0722 % of ANNNNAAN 8-mers; in experiment [2], 0.0446 % of ANNNNAAN 8-mers.

Regarding AAACGAAA, the binding signal in the experiment with POU1 (OCT1 POU domain) is 0.0568 % of ANNNNAAN 8-mers; with POU2 (OCT2 POU domain), 0.0558 % of ANNNNAAN 8-mers; in experiment [1], 0.0644 % of ANNNNAAN 8-mers; in experiment [2], 0.052 % of ANNNNAAN 8-mers.

For the sequence AAGGTAAA, the binding signal with POU1 (OCT1 POU domain) is 0.108 % of ANNNNAAN 8-mers; with POU2 (OCT2 POU domain) it was 0.109 % of ANNNNAAN 8-mers; in experiment [1], 0.144 % of ANNNNAAN 8-mers; in experiment [2] it was 0.0933 % of ANNNNAAN 8-mers.

With ACTCTAAG, the binding signal in the experiment with POU1 (OCT1 POU domain) was 0.0214 % of ANNNNAAN 8-mers; with POU2 (OCT2 POU domain) it was 0.0224 % of ANNNNAAN 8-mers; in experiment [1], 0.0258 % of ANNNNAAN 8-mers; in experiment [2], 0.0206 % of ANNNNAAN 8-mers.

With AGTCGAAT, the binding signal is 0.061 % of ANNNNAAN 8-mers in the experiment with POU1 (OCT1 POU domain), 0.0604 % of ANNNNAAN 8-mers with POU2 (OCT2 POU domain), 0.0468 % of ANNNNAAN 8-mers in experiment [1] and 0.0611 % of ANNNNAAN 8-mers in experiment [2].

Consider AAGATAAA, for which the binding signal with POU1 (OCT1 POU domain) is 0.0622 % of ANNNNAAN 8-mers; with POU2 (OCT2 POU domain), 0.0662 % of ANNNNAAN 8-mers; in experiment [1] it was 0.0585 % of ANNNNAAN 8-mers; in experiment [2], 0.0405 % of ANNNNAAN 8-mers.

As to AAATCAAG, the binding signal with POU1 (OCT1 POU domain) was 0.098 % of ANNNNAAN 8-mers; with POU2 (OCT2 POU domain), 0.0926 % of ANNNNAAN 8-mers; in experiment [1], 0.132 % of ANNNNAAN 8-mers; in experiment [2], 0.128 % of ANNNNAAN 8-mers.

Regarding ATCTAAAC, the binding signal is 0.0229 % of ANNNNAAN 8-mers with POU1 (OCT1 POU domain), 0.0374 % of ANNNNAAN 8-mers with POU2 (OCT2 POU domain), 0.0379 % of ANNNNAAN 8-mers in experiment [1] and 0.0495 % of ANNNNAAN 8-mers in experiment [2].

As to ACAACAAC, the binding signal with POU1 (OCT1 POU domain) was 0.0187 % of ANNNNAAN 8-mers; with POU2 (OCT2 POU domain), 0.0104 % of ANNNNAAN 8-mers; in experiment [1] it was 0.0133 % of ANNNNAAN 8-mers; in experiment [2] it was 0.0124 % of ANNNNAAN 8-mers.

On to ATGGGAAT, for which the binding signal with POU1 (OCT1 POU domain) is 0.117 % of ANNNNAAN 8-mers; with POU2 (OCT2 POU domain), 0.128 % of ANNNNAAN 8-mers; in experiment [1] it was 0.0995 % of ANNNNAAN 8-mers; in experiment [2], 0.116 % of ANNNNAAN 8-mers.

Turning to ATTTTAAA, the binding signal with POU1 (OCT1 POU domain) is 0.198 % of ANNNNAAN 8-mers; in the experiment with POU2 (OCT2 POU domain) it was 0.204 % of ANNNNAAN 8-mers; in experiment [1], 0.126 % of ANNNNAAN 8-mers; in experiment [2], 0.103 % of ANNNNAAN 8-mers.

Regarding AGTCCAAG, the binding signal with POU1 (OCT1 POU domain) was 0.0236 % of ANNNNAAN 8-mers; in the experiment with POU2 (OCT2 POU domain), 0.0253 % of ANNNNAAN 8-mers; in experiment [1], 0.0261 % of ANNNNAAN 8-mers; in experiment [2] it was 0.0215 % of ANNNNAAN 8-mers.

Consider ATACTAAA, for which the binding signal is 0.0648 % of ANNNNAAN 8-mers with POU1 (OCT1 POU domain), 0.0886 % of ANNNNAAN 8-mers with POU2 (OCT2 POU domain), 0.0499 % of ANNNNAAN 8-mers in experiment [1] and 0.0594 % of ANNNNAAN 8-mers in experiment [2].

Consider AGCAGAAC, for which the binding signal in the experiment with POU1 (OCT1 POU domain) was 0.0179 % of ANNNNAAN 8-mers; with POU2 (OCT2 POU domain), 0.0299 % of ANNNNAAN 8-mers; in experiment [1] it was 0.0211 % of ANNNNAAN 8-mers; in experiment [2], 0.014 % of ANNNNAAN 8-mers.

Consider AACTCAAC, for which the binding signal with POU1 (OCT1 POU domain) is 0.0168 % of ANNNNAAN 8-mers; with POU2 (OCT2 POU domain), 0.0288 % of ANNNNAAN 8-mers; in experiment [1], 0.0172 % of ANNNNAAN 8-mers; in experiment [2], 0.0182 % of ANNNNAAN 8-mers.

Turning to AATTTAAT, the binding signal with POU1 (OCT1 POU domain) is 0.306 % of ANNNNAAN 8-mers; in the experiment with POU2 (OCT2 POU domain), 0.333 % of ANNNNAAN 8-mers; in experiment [1], 0.182 % of ANNNNAAN 8-mers; in experiment [2] it was 0.162 % of ANNNNAAN 8-mers.

Regarding ATCTGAAA, the binding signal with POU1 (OCT1 POU domain) was 0.0374 % of ANNNNAAN 8-mers; with POU2 (OCT2 POU domain) it was 0.046 % of ANNNNAAN 8-mers; in experiment [1], 0.0472 % of ANNNNAAN 8-mers; in experiment [2], 0.0545 % of ANNNNAAN 8-mers.

As for AACCAAAT, the binding signal with POU1 (OCT1 POU domain) is 0.166 % of ANNNNAAN 8-mers; in the experiment with POU2 (OCT2 POU domain) it was 0.121 % of ANNNNAAN 8-mers; in experiment [1], 0.257 % of ANNNNAAN 8-mers; in experiment [2] it was 0.18 % of ANNNNAAN 8-mers.

As to AAGTAAAT, the binding signal was 0.19 % of ANNNNAAN 8-mers with POU1 (OCT1 POU domain), 0.146 % of ANNNNAAN 8-mers in the experiment with POU2 (OCT2 POU domain), 0.227 % of ANNNNAAN 8-mers in experiment [1] and 0.147 % of ANNNNAAN 8-mers in experiment [2].

Turning to ATATCAAG, the binding signal in the experiment with POU1 (OCT1 POU domain) was 0.0641 % of ANNNNAAN 8-mers; with POU2 (OCT2 POU domain), 0.0552 % of ANNNNAAN 8-mers; in experiment [1] it was 0.0453 % of ANNNNAAN 8-mers; in experiment [2] it was 0.0479 % of ANNNNAAN 8-mers.

Take AATTGAAG: the binding signal in the experiment with POU1 (OCT1 POU domain) is 0.069 % of ANNNNAAN 8-mers; with POU2 (OCT2 POU domain) it was 0.0725 % of ANNNNAAN 8-mers; in experiment [1], 0.0624 % of ANNNNAAN 8-mers; in experiment [2], 0.052 % of ANNNNAAN 8-mers.

For the sequence AGTATAAG, the binding signal with POU1 (OCT1 POU domain) was 0.0397 % of ANNNNAAN 8-mers; with POU2 (OCT2 POU domain), 0.0587 % of ANNNNAAN 8-mers; in experiment [1] it was 0.041 % of ANNNNAAN 8-mers; in experiment [2] it was 0.0454 % of ANNNNAAN 8-mers.

ACGTGAAC: the binding signal with POU1 (OCT1 POU domain) was 0.0153 % of ANNNNAAN 8-mers; in the experiment with POU2 (OCT2 POU domain), 0.0247 % of ANNNNAAN 8-mers; in experiment [1] it was 0.0215 % of ANNNNAAN 8-mers; in experiment [2] it was 0.0206 % of ANNNNAAN 8-mers.

In the case of ATACCAAC, the binding signal is 0.0244 % of ANNNNAAN 8-mers in the experiment with POU1 (OCT1 POU domain), 0.0276 % of ANNNNAAN 8-mers with POU2 (OCT2 POU domain), 0.0242 % of ANNNNAAN 8-mers in experiment [1] and 0.0215 % of ANNNNAAN 8-mers in experiment [2].

In the case of AGCAGAAT, the binding signal was 0.0435 % of ANNNNAAN 8-mers with POU1 (OCT1 POU domain), 0.0621 % of ANNNNAAN 8-mers with POU2 (OCT2 POU domain), 0.0511 % of ANNNNAAN 8-mers in experiment [1] and 0.0561 % of ANNNNAAN 8-mers in experiment [2].

AAATCAAC: the binding signal is 0.0759 % of ANNNNAAN 8-mers with POU1 (OCT1 POU domain), 0.0921 % of ANNNNAAN 8-mers in the experiment with POU2 (OCT2 POU domain), 0.096 % of ANNNNAAN 8-mers in experiment [1] and 0.0916 % of ANNNNAAN 8-mers in experiment [2].

As for AGAAAAAA, the binding signal with POU1 (OCT1 POU domain) is 0.0767 % of ANNNNAAN 8-mers; with POU2 (OCT2 POU domain), 0.0857 % of ANNNNAAN 8-mers; in experiment [1], 0.0812 % of ANNNNAAN 8-mers; in experiment [2] it was 0.0561 % of ANNNNAAN 8-mers.

Consider AAAACAAA, for which the binding signal with POU1 (OCT1 POU domain) was 0.158 % of ANNNNAAN 8-mers; with POU2 (OCT2 POU domain), 0.119 % of ANNNNAAN 8-mers; in experiment [1], 0.262 % of ANNNNAAN 8-mers; in experiment [2] it was 0.125 % of ANNNNAAN 8-mers.
